Only some compounds are listed: those with a hit (about 1.4% of all), similar ones and a draw of the others.
S1P2 blocker: blocks the human S1P2 receptor | O95136 | cell-based S1P2 antagonist assay, inhibition at 5 uM | inhibition, % at 5 µM | 97,000 tested, 0.21% active | AID 736; in the data active means inhibition above about 45%;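 further: CRE beta-lactamase reporter cells expressing human S1P2 stimulated with S1P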
PTPN22 inh 2: LYP (human) phosphatase inhibition. recombinant LYP catalytic domain, DiFMUP fluorescence. 96,000 tested, 0.21% active. inhibition, % at 2 µM;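 active means inhibition at 2 µM at or above a set limit, the screen mean plus 3 SD, cut at about 24% in these data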
Target sequence (Q9Y2R2 whole entry, looked up, the tested form may be a part): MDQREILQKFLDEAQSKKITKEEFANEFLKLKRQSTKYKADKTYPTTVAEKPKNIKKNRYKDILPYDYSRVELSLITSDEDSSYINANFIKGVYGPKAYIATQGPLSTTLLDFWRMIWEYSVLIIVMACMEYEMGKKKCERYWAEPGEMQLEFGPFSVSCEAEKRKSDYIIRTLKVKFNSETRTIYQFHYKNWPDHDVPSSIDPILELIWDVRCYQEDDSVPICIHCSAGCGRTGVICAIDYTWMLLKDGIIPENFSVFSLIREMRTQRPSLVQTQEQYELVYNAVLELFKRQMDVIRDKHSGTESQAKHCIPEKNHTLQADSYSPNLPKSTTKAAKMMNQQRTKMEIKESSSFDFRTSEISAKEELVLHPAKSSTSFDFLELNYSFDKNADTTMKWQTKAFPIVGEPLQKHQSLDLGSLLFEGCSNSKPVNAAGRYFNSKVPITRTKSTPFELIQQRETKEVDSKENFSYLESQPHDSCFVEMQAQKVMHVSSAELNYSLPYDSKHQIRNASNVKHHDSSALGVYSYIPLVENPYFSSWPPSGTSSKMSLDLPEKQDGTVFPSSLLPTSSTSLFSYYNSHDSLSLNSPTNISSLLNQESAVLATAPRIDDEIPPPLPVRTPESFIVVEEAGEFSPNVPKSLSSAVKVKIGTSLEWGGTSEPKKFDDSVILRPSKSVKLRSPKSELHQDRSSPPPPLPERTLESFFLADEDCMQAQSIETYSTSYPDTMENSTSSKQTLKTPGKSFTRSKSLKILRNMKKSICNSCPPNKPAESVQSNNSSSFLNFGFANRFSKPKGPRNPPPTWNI
GALR2 blocker: antagonists of human galanin receptor 2 (GALR2); O43603; GALR2-expressing cells, antagonist mode; inhibition, % at 4 µM; 140,000 tested, 0.39% active; AID 828; in the data active means inhibition above about 27%;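 further: cells stimulated with galanin 1-16 at roughly its EC80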
GALR2 ag: GALR2 (human) receptor agonism; O43603; GALR2-expressing cells, agonist activation read-out; activation, % (test concentration not listed); 140,000 tested, 0.48% active; AID 803; in the data active means activation above about 5%, passing the limit was not always enough
LYP act: LYP (human) phosphatase activation | activation, % at 2 µM | Q9Y2R2 | recombinant LYP, DiFMUP fluorescence; 0 = plate median, 100 = signal doubled | AID 697 | 96,000 tested, 0.11% active;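 active means activation at 2 µM above a set limit, the mean plus 5 SD, cut at about 37% in these data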
S1P2 ag: S1P2 (human) receptor agonism | activation, % at 4.5 µM | AID 729 | O95136 | S1P2-expressing cell line, agonist reporter read-out | 97,000 tested, 0.46% active; in the data active means activation above about 16%
GALR2 agon conf: confirmation of human galanin receptor 2 (GALR2) agonists | shares compounds with GALR2 ag | GALR2-expressing cells, agonist activation | activation, % at 5.6 µM | 460 tested, 10% active | AID 864; in the data active means activation above about 8.4%
BLA act counter: beta-lactamase activation, GALR2 counterscreen. shares compounds with GALR2 ag. CHO NFAT-bla reporter, beta-lactamase FRET activation. activation, % at 5.6 µM. 460 tested, 10% active. AID 865;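 active means activation above the screen-wide mean activation plus 3 SD, cut at about 8% in these data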
Hits are given with their value; n = inactive; x = no result shown.

SMILES | S1P2 blocker | PTPN22 inh 2 | GALR2 blocker | GALR2 ag | LYP act | S1P2 ag | GALR2 agon conf | BLA act counter
Cc1ccc2nc(SCc3cn4cccnc4n3)[nH]c2c1 | x | x | n | n | x | x | x | x
O=C(Oc1ccc(F)cc1C(=O)/C=C/c1cccs1)c1cccc([N+](=O)[O-])c1 | n | n | n | 39 | n | n | n | n
COc1ccc(OCCn2cc(/C=C(\C#N)C(=O)NCc3ccco3)c3ccccc32)cc1 | x | x | n | 13 | x | x | n | n
Cc1cccc(NC(=O)/C(C#N)=C/c2cn(CC(=O)NCc3ccco3)c3ccccc23)c1 | x | x | n | 31 | x | x | 14 | 13
O=C1CSC(=Nc2cc(Cl)ccc2Cl)N1 | n | n | n | 27 | n | n | n | n
CCOC(=O)c1[nH]c2ccc(Cl)cc2c1NC(=O)/C=C/c1ccc2c(c1)OCO2 | x | x | n | 14 | x | x | 8.5 | n
O=S(=O)(Nc1cc2nc3ccccc3nc2n1Cc1ccccc1)c1ccc(Cl)cc1 | x | x | n | 14 | x | x | n | n
O=C(c1cc(-c2ccco2)nc2ccccc12)N1CCN(c2ccc(F)cc2)CC1 | x | x | n | n | x | x | x | x
COc1ccc(C(=O)CSc2nnc(C3CC3)n2N)cc1 | n | n | n | 21 | n | n | n | n
CC(C)NS(=O)(=O)c1ccc2c(c1)oc(=O)n2C | x | x | n | n | x | x | x | x
Cc1cc2cc(CCNC(=O)c3cccs3)c(=O)[nH]c2cc1C | x | x | n | n | x | x | x | x
O=C(CSc1nc2c([nH]c3ccccc32)c(=O)n1-c1cccc(Cl)c1)N1CCOCC1 | n | n | n | 13 | n | n | n | n
N#Cc1cc2c(=O)n3ccccc3nc2n(CCCN2CCOCC2)c1=O | x | x | n | 8.6 | x | x | n | 8.2
CS(=O)(=O)N1N=C(c2ccc3nccnc3c2)CC1c1ccccc1 (configuration not stated) | n | n | n | n | n | n | x | x
COc1ccc(-c2cn3c(C)c(C(=O)Nc4ccncc4)sc3n2)cc1 | n | n | n | n | n | n | x | x
O=C(O[C@@H]1OC2COC(=O)c3cc(O)c(O)c(O)c3-c3c(cc(O)c(O)c3O)C(=O)O[C@@H]([C@H]1O)[C@@H]2O)c1cc(O)c(O)c(O)c1 | x | x | n | n | x | x | x | x
CCOC(=O)c1c(-c2ccccc2Cl)csc1NC(=O)CSc1nc(C)cc(=O)[nH]1 | x | x | n | n | x | x | x | x
CCc1ccc(NC(=O)N(Cc2cccnc2)Cc2ccco2)cc1 | n | n | n | n | n | n | x | x
CCn1c(SCC(=O)c2ccc(OC)cc2)nnc1C1CC1 | n | n | n | n | n | n | x | x
Cc1cc(C)n(-c2nc3ccccc3nc2Nc2ccc3c(c2)OCO3)n1 | x | x | n | n | x | x | x | x
O=C(CN1C(=O)C2C3c4ccccc4C(c4ccccc43)C2C1=O)Nc1ccccc1C(=O)O (configuration not stated) | x | x | n | n | x | x | x | x
CCOC(=O)C1=CN(C)C=C(C(=O)OCC)C1c1ccsc1 | n | n | n | n | n | n | n | n
CCOC(=O)c1[nH]c(C)c(C(=O)Nc2ccc(C)c(F)c2)c1C | x | x | n | 44 | x | x | n | n
CC(C)N1C(=O)/C(=C\c2nc3ccccc3c(=O)n2-c2ccccc2)c2ccccc21 | x | x | n | 41 | x | x | n | n
CN1CCN(NC(=O)c2cc(S(=O)(=O)N3CCOCC3)c(Cl)cc2Cl)CC1 | x | x | n | n | x | x | x | x
SMILES | S1P2 blocker | PTPN22 inh 2 | GALR2 blocker | GALR2 ag | LYP act | S1P2 ag | GALR2 agon conf | BLA act counter
Cc1ccc(C)c(OCCCCn2ccnc2)c1 | n | n | n | n | n | n | n | n
CCOC(=O)c1cc2c(=O)n3ccccc3nc2n(Cc2ccco2)c1=NC(=O)c1cccnc1 | n | n | n | n | n | n | x | x
CCc1ccc(N2C(=O)C3C4CCC(C4=C(C)C)C3C2=O)cc1 (configuration not stated) | x | x | n | n | x | x | x | x
Cc1ccc(S(=O)(=O)NC(=O)NCc2ccc3c(c2)OCO3)cc1 | n | n | n | 152 | n | n | n | n
CC1(C)CC(=O)C2=C(C1)Nc1ncnn1C2c1ccccn1 (configuration not stated) | n | n | n | 23 | n | n | n | n
Cc1c(Cl)c([N+](=O)[O-])nn1CC(=O)NC12CC3CC(CC(C3)C1)C2 | n | n | n | 38 | n | n | n | n
COc1cccc(/C=N/NC(=O)CCc2c(C)n[nH]c2C)c1 | n | n | n | 14 | n | n | n | n
N=c1oc2cc(O)ccc2cc1C(=O)Nc1nc2ccccc2s1 | x | x | n | 25 | x | x | 36 | 94
COC(=O)Cc1c(C)c2cc(Cl)c(OC(=O)c3ccco3)cc2oc1=O | n | n | n | 13 | n | n | n | n
CC(=O)NC1=C(N(C)C2CCS(=O)(=O)C2)C(=O)c2ccccc2C1=O (configuration not stated) | x | x | n | 36 | x | x | n | n
Cn1nc(C(=O)NCc2ccc(F)cc2)c2ccccc2c1=O | n | n | n | n | n | n | x | x
Cc1[nH]nc(N=CC2=C(O)CC(C)(C)CC2=O)c1-c1ccccc1 | n | n | n | 14 | n | n | n | n
CCC(=O)N1C(C(=O)NCc2ccc(OC)cc2)CSC1c1ccc(OC)cc1 (configuration not stated) | n | n | n | n | n | n | x | x
COCc1cc(C)nc(N/N=C/c2ccc(Cl)c(Cl)c2)c1C#N | x | x | n | n | x | x | x | x
O=C(O)CC1(c2ccccc2)C(=O)c2ccccc2C1=O | x | x | n | 10 | x | x | n | n
COc1ccc(/C=C/C(=O)NCCCc2ccccc2)cc1OC | x | x | n | n | x | x | x | x
COc1cc(/C=N/NC(=O)c2ccc(COc3cc(C)ccc3C(C)C)cc2)cc(OC)c1O | x | x | n | 8.4 | x | x | n | n
CCCCNC(=O)NNC(=O)COc1cccc(C)c1C | x | x | n | n | x | x | x | x
O=S(=O)(Nc1cccnc1)c1ccc(Cl)cc1 | n | n | n | 80 | n | n | n | n
CCOC(=O)C1=C(C)N=C2SC(C(=O)OC)=CC(=O)N2C1c1cc(OC)c(OC)c(OC)c1 (configuration not stated) | x | x | n | n | x | x | x | x
Cc1cc2ncn(-c3ncnc4sc5c(c34)CCC(C)C5)c2cc1C (configuration not stated) | n | n | n | n | n | n | x | x
CCc1ccc(-c2cc(C(F)(F)F)n3nc(C(=O)Nc4c(C)nn(Cc5ccc(F)cc5)c4C)cc3n2)s1 | n | n | n | 13 | n | n | n | n
COc1ccc(C(=O)NC(=S)Nc2ccc(N3CCOCC3)c(Cl)c2)cc1[N+](=O)[O-] | x | x | n | n | x | x | x | x
COc1ccc(CCNC(=O)/C(C#N)=C/c2cccc(OCc3ccccc3)c2)cc1OC | x | x | n | n | x | x | x | x
CCN(CC)S(=O)(=O)c1ccc(NC(=O)C2c3ccccc3Oc3ccccc32)cc1 | x | x | n | n | x | x | x | x
CN(C)/C=C(/C#N)C(=O)c1cccc(Oc2ccc(C(C)(C)C)cc2)c1 | n | n | n | n | n | n | x | x
O=C(CN(C(=O)CNC(=O)c1ccco1)c1ccc(Cl)c(Cl)c1)NC1CCCCC1 | n | n | n | n | n | n | x | x
CCNC(=O)n1nccc1C(C)Oc1ccc(Cl)cc1 (configuration not stated) | n | n | n | n | n | n | x | x
CN(C(=O)Nc1ccccc1)C1CCS(=O)(=O)C1 (configuration not stated) | n | n | n | n | n | n | x | x
